Measurements reported in PubChem BioAssay (NCI).
The panel holds about 79,000 compounds, 15% with a hit somewhere; the sample as a whole holds those more often. Active and inactive are the calls of the source. Rule as the data show it: active = growth inhibition above about 70%; inactive = the rest.

How the values were obtained:
[1] = NCI Yeast Anticancer Drug Screen. Data for the rad52 strain (AID 147);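 also: 0% = growth of vehicle-treated control cultures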; conditions: S. cerevisiae rad52 mutant growth inhibition, active compounds read high
Method in brief: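 DNA repair-defective yeast; compound exposure; growth scored against vehicle controls.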

[2] = NCI Yeast Anticancer Drug Screen. Data for the wt1 strain (AID 149);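 also: 0% = growth of vehicle-treated wt1 cultures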; conditions: S. cerevisiae wt1 strain (SPY 50644) growth inhibition, active compounds read high
Method in brief: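 Measured: growth of wt1 yeast under compound versus vehicle treatment, reported as inhibition.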

[3] = NCI Yeast Anticancer Drug Screen. Data for the rad50EPP+ strain (AID 151);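 also: 0% = growth of vehicle-treated control cultures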; conditions: S. cerevisiae rad50 mutant strain, active compounds read high
Method in brief: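 rad50EPP+ yeast treated with test compounds. Readout: growth vs vehicle control.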

[4] = NCI Yeast Anticancer Drug Screen. Data for the mgt1 strain (AID 153); conditions: S. cerevisiae mgt1 mutant growth inhibition, active compounds read high
Method in brief: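 Growth inhibition relative to vehicle controls was scored for the mgt1 yeast strain after compound exposure.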

[5] = NCI Yeast Anticancer Drug Screen. Data for the rad50 strain (AID 155);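 also: 0% = growth of vehicle-only cultures of the same strain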; conditions: S. cerevisiae rad50 strain growth inhibition, active compounds read high
Method in brief: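 Growth of the mutant yeast was measured after compound exposure and referenced to vehicle-treated cultures.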

[6] = NCI Yeast Anticancer Drug Screen. Data for the mec2-1 strain (AID 157); conditions: S. cerevisiae mec2-1 strain, active compounds read high
Method in brief: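 Growth inhibition is read against vehicle-treated controls after compound exposure of the mec2-1 yeast strain, which is defective in DNA damage repair or cell cycle control.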

[7] = NCI Yeast Anticancer Drug Screen. Data for the rad14 strain (AID 159);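 also: 0% = growth of vehicle-treated control cultures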; conditions: S. cerevisiae rad14 strain growth inhibition, active compounds read high
Method in brief: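 Here, inhibition of yeast growth was measured after compound exposure, using a strain with a genetic defect in DNA damage repair and vehicle-treated cultures as the reference.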

[8] = NCI Yeast Anticancer Drug Screen. Data for the sgs1 mgt1 strain (AID 161);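 also: 0% = growth of cultures given vehicle only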; conditions: S. cerevisiae sgs1 mgt1 strain, active compounds read high
Method in brief: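 Yeast cells carrying a defined DNA-repair defect were exposed to test compounds. Growth inhibition was measured relative to vehicle-treated controls.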

[9] = NCI Yeast Anticancer Drug Screen. Data for the CLN2oe strain (AID 163);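 also: 0% = growth of vehicle-only control cultures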; conditions: S. cerevisiae CLN2oe strain, active compounds read high
Method in brief: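 Compound-treated yeast; growth vs vehicle ctrl = % inhibition. Genetically altered strain (cell-cycle control).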

[10] = NCI Yeast Anticancer Drug Screen. Data for the cln2 rad14 strain (AID 165);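 also: 0% = growth equal to vehicle treated cultures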; conditions: S. cerevisiae cln2 rad14 strain, active compounds read high
Method in brief: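 Growth inhibition, relative to vehicle-treated controls, is the read-out. The test organism is a yeast strain with defined genetic alterations, cln2 rad14.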

[11] = NCI Yeast Anticancer Drug Screen. Data for the bub3 strain (AID 167); conditions: S. cerevisiae bub3 mutant strain, active compounds read high
Method in brief: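 Whole-cell yeast assay. The mutant strain was incubated with compounds, and growth inhibition was determined by comparison with vehicle-treated cells.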

[12] = NCI Yeast Anticancer Drug Screen. Data for the wt2 strain (AID 169);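 also: 0% = growth of vehicle-treated yeast cultures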; conditions: S. cerevisiae wt2 strain growth inhibition, active compounds read high
Method in brief: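 Compound exposure of yeast; growth compared with vehicle controls; inhibition reported.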

[13] = NCI Yeast Anticancer Drug Screen. Data for the mlh1 strain (AID 171);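 also: 0% = growth of vehicle-treated control cultures of the same strain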; conditions: S. cerevisiae mlh1 strain growth inhibition, active compounds read high
Method in brief: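 Compounds are applied to a genetically altered yeast strain, and its growth is compared with that of vehicle-treated cultures to give percent inhibition.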

[14] = NCI Yeast Anticancer Drug Screen. Data for the sgs1 strain (AID 173);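 also: 0% = growth of vehicle-only control cultures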; conditions: S. cerevisiae sgs1 mutant, active compounds read high
Method in brief: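 Compounds applied to genetically altered yeast; growth compared with vehicle-treated cultures to give % inhibition.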

[15] = NCI Yeast Anticancer Drug Screen. Data for the mlh1 rad18 strain (AID 175); conditions: S. cerevisiae mlh1 rad18 strain growth inhibition, active compounds read high
Method in brief: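 Cells of a genetically altered yeast strain, deficient in DNA damage repair, were treated with compound. Their growth was then compared with that of vehicle-treated cultures to give inhibition.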

[16] = NCI Yeast Anticancer Drug Screen. Data for the rad18 strain (AID 177); conditions: S. cerevisiae rad18 mutant growth inhibition, active compounds read high
Method in brief: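 Compounds are applied to a repair-deficient yeast strain, and growth is compared with that of vehicle-treated cultures to give percent inhibition.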

[17] = at 5.0 µM (retest, dose inferred, filed as 0.5)
[18] = at 50.0 µM (retest, dose inferred, filed as 5.0)

Measured: growth inhibition

CC(C)(N=Nc1ccc(Cl)cc1)[N+](=O)[O-]
inactive: [1]; at 1.2 µM 17% | [1]; at 3.7 µM 27% | [2]; at 1.2 µM 10% | [2]; at 3.7 µM 12% | [2]; at 11.0 µM 68% | [3]; at 1.2 µM 13% | [3]; at 3.7 µM 17% | [3]; at 11.0 µM 60% | [4]; at 1.2 µM 12% | [4]; at 3.7 µM 22% | [5]; at 1.2 µM 15% | [5]; at 3.7 µM 35% | [5]; [17] 47% | [6]; at 1.2 µM -1% | [6]; at 3.7 µM 9% | [6]; [17] 28% | [6]; at 11.0 µM 64% | [7]; at 1.2 µM 16% | [7]; at 3.7 µM 21% | [8]; [17] 35% | [9]; at 1.2 µM 14% | [9]; at 3.7 µM 19% | [10]; [17] -1% | [11]; at 1.2 µM 19% | [11]; at 3.7 µM 18% | [11]; [17] 27% | [12]; at 1.2 µM 12% | [12]; at 3.7 µM 15% | [13]; at 1.2 µM 3% | [13]; at 3.7 µM 11% | [14]; at 1.2 µM 11% | [14]; at 3.7 µM 19% | [15]; [17] 47% | [16]; at 1.2 µM 15% | [16]; at 3.7 µM 23%
active: [1]; at 11.0 µM 90% | [1]; at 33.0 µM 97% | [1]; at 100.0 µM 97% | [2]; at 33.0 µM 98% | [2]; at 100.0 µM 98% | [3]; at 33.0 µM 90% | [3]; at 100.0 µM 96% | [4]; at 11.0 µM 79% | [4]; at 33.0 µM 98% | [4]; at 100.0 µM 99% | [5]; at 11.0 µM 93% | [5]; at 33.0 µM 98% | [5]; [18] 98% | [5]; at 50.0 µM 99% | [5]; at 100.0 µM 98% | [6]; at 33.0 µM 98% | [6]; [18] 99% | [6]; at 50.0 µM 98.9% | [6]; at 100.0 µM 98% | [7]; at 11.0 µM 76% | [7]; at 33.0 µM 97% | [7]; at 100.0 µM 97% | [8]; [18] 98% | [8]; at 50.0 µM 98.7% | [9]; at 11.0 µM 83% | [9]; at 33.0 µM 97% | [9]; at 100.0 µM 98% | [10]; [18] 98% | [10]; at 50.0 µM 98.5% | [11]; at 11.0 µM 82% | [11]; at 33.0 µM 97% | [11]; [18] 99% | [11]; at 50.0 µM 99% | [11]; at 100.0 µM 98% | [12]; at 11.0 µM 88% | [12]; at 33.0 µM 98% | [12]; at 100.0 µM 98% | [13]; at 11.0 µM 77% | [13]; at 33.0 µM 98% | [13]; at 100.0 µM 99% | [14]; at 11.0 µM 95% | [14]; at 33.0 µM 98% | [14]; at 100.0 µM 98% | [15]; [18] 98% | [15]; at 50.0 µM 98.7% | [16]; at 11.0 µM 94% | [16]; at 33.0 µM 98% | [16]; at 100.0 µM 96%

COc1ccc2nc3cccc([N+](=O)[O-])c3c(NCCNCCN(C)C)c2c1
inactive: [1]; at 1.2 µM -4% | [1]; at 3.7 µM -3% | [1]; at 11.0 µM -6% | [1]; at 33.0 µM -4% | [1]; at 100.0 µM 2% | [2]; at 1.2 µM -3% | [2]; at 3.7 µM -2% | [2]; at 11.0 µM -2% | [2]; at 33.0 µM -1% | [2]; at 100.0 µM 3% | [3]; at 1.2 µM -4% | [3]; at 3.7 µM 0% | [3]; at 11.0 µM 0% | [3]; at 33.0 µM -4% | [3]; at 100.0 µM 3% | [4]; at 1.2 µM 0% | [4]; at 3.7 µM -3% | [4]; at 11.0 µM 20% | [4]; at 33.0 µM -3% | [4]; at 100.0 µM 5% | [5]; at 1.2 µM -4% | [5]; at 3.7 µM -5% | [5]; [17] 29% | [5]; at 11.0 µM -12% | [5]; at 33.0 µM -4% | [5]; at 100.0 µM 1% | [6]; at 1.2 µM 2% | [6]; at 3.7 µM -1% | [6]; [17] 5% | [6]; at 11.0 µM 2% | [6]; at 33.0 µM -1% | [6]; at 100.0 µM 8% | [7]; at 1.2 µM -2% | [7]; at 3.7 µM -2% | [7]; at 11.0 µM 0% | [7]; at 33.0 µM 1% | [7]; at 100.0 µM 4% | [8]; at 50.0 µM 68.2% | [9]; at 1.2 µM -1% | [9]; at 3.7 µM -2% | [9]; at 11.0 µM -11% | [9]; at 33.0 µM 3% | [9]; at 100.0 µM 12% | [10]; [17] 32% | [11]; at 1.2 µM -5% | [11]; at 3.7 µM 4% | [11]; [17] -33% | [11]; at 11.0 µM 3% | [11]; at 33.0 µM -5% | [11]; [18] 50% | [11]; at 50.0 µM -5.3% | [11]; at 100.0 µM -5% | [12]; at 1.2 µM -2% | [12]; at 3.7 µM -4% | [12]; at 11.0 µM -3% | [12]; at 33.0 µM -3% | [12]; at 100.0 µM 1% | [13]; at 1.2 µM -4% | [13]; at 3.7 µM -4% | [13]; at 11.0 µM -1% | [13]; at 33.0 µM -3% | [13]; at 100.0 µM 3% | [14]; at 1.2 µM -1% | [14]; at 3.7 µM -1% | [14]; at 11.0 µM 0% | [14]; at 33.0 µM -1% | [14]; at 100.0 µM 2% | [15]; [17] 55% | [15]; at 50.0 µM 66.5% | [16]; at 1.2 µM -5% | [16]; at 3.7 µM -3% | [16]; at 11.0 µM -4% | [16]; at 33.0 µM 3% | [16]; at 100.0 µM 6%
active: [5]; [18] 97% | [5]; at 50.0 µM 74.7% | [6]; [18] 97% | [6]; at 50.0 µM 73% | [8]; [17] 72% | [8]; [18] 93% | [10]; [18] 99% | [10]; at 50.0 µM 77.7% | [15]; [18] 96%

CCCCCCCCCCCCCCCCCCNC(=S)/N=C/c1c(O)c2ccccc2[nH]c1=O
inactive: [1]; at 1.2 µM 7% | [1]; at 3.7 µM 4% | [1]; at 11.0 µM 16% | [1]; at 33.0 µM 11% | [1]; at 100.0 µM 12% | [2]; at 1.2 µM -32% | [2]; at 3.7 µM -6% | [2]; at 11.0 µM -3% | [2]; at 33.0 µM -3% | [2]; at 100.0 µM -3% | [3]; at 1.2 µM 1% | [3]; at 3.7 µM 3% | [3]; at 11.0 µM 12% | [3]; at 33.0 µM 29% | [3]; at 100.0 µM 40% | [4]; at 1.2 µM 1% | [4]; at 3.7 µM 4% | [4]; at 11.0 µM 2% | [4]; at 33.0 µM 1% | [4]; at 100.0 µM 0% | [5]; at 1.2 µM -1% | [5]; at 3.7 µM 0% | [5]; [17] -12% | [5]; at 11.0 µM 1% | [5]; at 33.0 µM 1% | [5]; [18] 61% | [5]; at 50.0 µM 63% | [5]; at 100.0 µM -1% | [6]; at 1.2 µM 0% | [6]; at 3.7 µM 2%
